The source of these data is PubChem BioAssay AID504339 (National Center for Advancing Translational Sciences (NCATS), 2011).

SMILES strings stand for the structures. About 17,000 (4.4%) of roughly 390,000 compounds were called active. Inconclusive results (about 8%) are left out. What follows is part of a selection rich in actives, with near analogues and random picks from the rest. Unmarked numbers belong to inactive results. The call rests on the fitted dose curve; in most records, active means well fitted inhibition curve with a large enough effect; inconclusive means small, poorly fitted or top-dose-only effect; inactive means no such curve, though single readings can be large or run the other way.
On the % scale 0 is the no-effect control and ±100 the full control effect; potency means the concentration at half of the fitted maximal effect.

In this experiment the target is Lysine-specific demethylase 4A (Homo sapiens) (UniProt O75164). The experiment in a line: qHTS Assay for Inhibitors of JMJD2A-Tudor Domain. Further: nearly all actives have a fitted effect of over 50% in size. The settings on record: AlphaScreen JMJD2A-Tudor / H3K4me3 peptide binding; series mostly up to 114 µM; activity change, negative = inhibition: at the top concentration. (Quantitative high-throughput screening tests each substance at several concentrations.)
Sequence of Lysine-specific demethylase 4A (Homo sapiens) (O75164 whole entry, looked up, the tested form may be a part): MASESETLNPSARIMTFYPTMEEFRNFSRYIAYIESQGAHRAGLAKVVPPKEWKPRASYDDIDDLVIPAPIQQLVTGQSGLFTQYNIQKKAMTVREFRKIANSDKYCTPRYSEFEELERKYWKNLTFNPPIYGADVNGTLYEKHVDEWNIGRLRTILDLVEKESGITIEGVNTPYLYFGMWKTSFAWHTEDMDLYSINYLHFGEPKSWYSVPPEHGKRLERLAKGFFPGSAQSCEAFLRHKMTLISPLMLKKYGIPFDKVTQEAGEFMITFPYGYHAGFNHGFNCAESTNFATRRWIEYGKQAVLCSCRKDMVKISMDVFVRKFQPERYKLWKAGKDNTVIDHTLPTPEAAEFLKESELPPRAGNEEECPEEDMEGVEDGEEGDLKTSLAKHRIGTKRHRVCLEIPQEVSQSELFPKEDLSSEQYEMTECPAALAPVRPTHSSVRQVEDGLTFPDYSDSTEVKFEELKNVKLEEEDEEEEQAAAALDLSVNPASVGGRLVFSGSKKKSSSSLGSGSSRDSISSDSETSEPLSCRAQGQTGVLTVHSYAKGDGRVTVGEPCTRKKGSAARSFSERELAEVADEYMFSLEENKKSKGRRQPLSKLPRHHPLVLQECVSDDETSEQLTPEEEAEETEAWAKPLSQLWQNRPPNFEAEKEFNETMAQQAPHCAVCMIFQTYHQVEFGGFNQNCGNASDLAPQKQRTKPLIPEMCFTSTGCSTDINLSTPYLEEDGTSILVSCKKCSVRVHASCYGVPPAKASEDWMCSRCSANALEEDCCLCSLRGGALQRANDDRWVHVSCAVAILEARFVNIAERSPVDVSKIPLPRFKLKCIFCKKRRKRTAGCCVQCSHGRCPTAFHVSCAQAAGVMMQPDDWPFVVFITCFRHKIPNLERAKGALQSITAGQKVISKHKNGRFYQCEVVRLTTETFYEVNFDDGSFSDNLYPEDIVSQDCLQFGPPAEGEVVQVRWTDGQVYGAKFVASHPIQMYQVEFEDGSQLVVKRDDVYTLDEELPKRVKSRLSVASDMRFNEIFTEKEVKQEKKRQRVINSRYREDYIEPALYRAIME
For the molecule `CCC(=O)CC(c1ccc([N+](=O)[O-])cc1)c1c(O)c2ccccc2oc1=O` (stereo unspecified), the “activity change, negative = inhibition” value is -5.04%. On to `COC(=O)[C@@H]1C(OC(=O)c2ccccc2)CC2CCC1N2C` (stereo partly specified), for which the “activity change, negative = inhibition” value was -13.8%. Still for that read-out and setting: then `C=CC12CN(C)[C@@H]3C4CO[C@H](C[C@H]41)[C@]1(C(=O)Nc4ccccc41)[C@@H]32` (stereo partly specified), with -31.3%; and `CC=C(C)C(=O)OC1CCN2CC=C(COC(=O)C(O)(C(C)OC)C(C)(C)O)C12` (stereo unspecified), with -10.3%; and `C=C(C)C1(CCCC)C(=O)NC(=S)NC1=O`, with -10.4%. `CCCCC(=O)N/N=C/c1c(O)n(-c2ccccc2)c(=O)[nH]c1=O`: the Potency was 79.4 µM (active). With `CC(CC(C#N)(c1ccccc1)c1ccccc1)N1CCCCC1` (stereo unspecified), the “activity change, negative = inhibition” value is -3.5%. On to `CCC/C(=N\O)c1c[nH]c2ccccc12`, for which the “activity change, negative = inhibition” value is 3.73%.

With `CCCCCCCCCCCCn1ccc(=N)cc1`, the “activity change, negative = inhibition” value was -6.9%. The same measure, in the same setting: then `CCN1CCN(C(=O)Cc2coc3cc(C)cc(C)c23)CC1`, with -17.1%; and `CCOc1ccc(-c2cc(C)[n+](CCN(CC)CC)c(-c3ccc(OCC)cc3)c2)cc1`, with -5.32%.

As to `O=C1NC(=O)C(CCOc2ccccc2)(CCc2ccccc2)C(=O)N1`, the “activity change, negative = inhibition” value is 12.6%. Still for that read-out and setting: the result for `O=C(O)COc1ccccc1/C=C1\C(=O)NC(=O)N(CCC2=CCCCC2)C1=O` reads -0.699%; that for `CC(C)N(CC#CCC1(O)c2ccccc2-c2ccccc21)C(C)C`, -4.64%. As for `O=C(Cc1ccc(Cl)cc1)NCCN1CCN(C(=O)Cc2ccc(Cl)cc2)CC1`, the “activity change, negative = inhibition” value is -13.7%. Turning to `COc1ccc(N2C(=O)/C(=C/c3ccco3)C(=O)NC2=S)cc1`, the Potency is 10 µM (active). Take `CCC1(CC(C)c2ccccc2)C(=O)NC(=O)NC1=O` (stereo unspecified): the “activity change, negative = inhibition” value is -5.52%.

Turning to `CCOC(=O)C1(Cc2ccc(Cl)cc2)CCN(C(C)CCn2cccn2)CC1` (stereo unspecified), the “activity change, negative = inhibition” value is -25.9%. As for `CO[C@H]1[C@@H](O)[C@@H](C)O[C@H](O[C@H]2[C@H](Oc3cccc4c(O)c5c(=O)oc6ccc(C)c7c(=O)oc(c34)c5c67)O[C@H](C)[C@H](O)[C@@H]2O)[C@@H]1O`, the “activity change, negative = inhibition” value was -8.28%. With `CCOP(=S)(OCC)SCOC(=O)NCC(=O)OC`, the “activity change, negative = inhibition” value is 9.97%. Still for that read-out and setting: then `c1ccc(C(CN2CCCCC2)c2ccccc2)cc1`, with -9.59%.

Consider `COP(=O)(OC)C(NC(=O)c1ccc(C)cc1)C(Cl)(Cl)Cl` (stereo unspecified), for which the “activity change, negative = inhibition” value was 1.03%.

As to `O=C(Cc1ccccc1[N+](=O)[O-])N1CCN(Cc2ccc3c(c2)OCO3)CC1`, the “activity change, negative = inhibition” value is -22.4%.

For `O=C1NC(=O)N(c2ccccc2)C(=O)/C1=C/c1ccc([N+](=O)[O-])s1`, the Potency was 56.2 µM (active). For `Nc1ccc([N+](=O)[O-])cc1`, the “activity change, negative = inhibition” value is -18.6%. Take `COc1ccccc1OC(=O)c1ccc(C)c(S(=O)(=O)N2CCOCC2)c1`: the “activity change, negative = inhibition” value was -4.23%. With `Fc1ccc(N2CCN(Cc3ccc4c(c3)OCO4)CC2)cc1`, the Potency was 3.55 µM (active).

For the molecule `O=C(C1CCN(CC2CCCCC2)CC1)N1CCCC1`, the Potency is 50.1 µM (active). `COc1cc([C@@H]2c3cc4c(cc3[C@H](OC(C)=O)[C@H]3COC(=O)[C@H]23)OCO4)cc(OC)c1OC`: the “activity change, negative = inhibition” value is -12.1%. In the case of `O=C(Cn1c(=O)n(CC2CS2)c2ccccc21)N1CCCCC1` (stereo unspecified), the “activity change, negative = inhibition” value was -0.687%. In the case of `COC(=O)C1=C(c2ccc(F)cc2F)C[C@@H]2CC[C@H]1N2C(=O)NC1CC1`, the “activity change, negative = inhibition” value is -13.4%. Consider `C[C@]12CCC3C(CC[C@H]4[C@H](O)[C@H](O)CC[C@]34C)C1CC[C@@H]2O` (stereo partly specified), for which the “activity change, negative = inhibition” value is 0%. As to `Clc1cccc(Cl)c1Cl`, the Potency result is “inactive”. On the same count and under the same terms, the result for `COc1ccccc1N=C1SCCCN1C` reads 56.2 µM (active).

Consider `CC1CCCN1CCC(C(N)=O)(c1ccccc1)c1ccccc1` (stereo unspecified), for which the “activity change, negative = inhibition” value was -13.8%. Still for that read-out and setting: the result for `CCC(=NCCc1ccccc1)c1c(O)n(C2CCCCC2)c(=O)[nH]c1=O` reads -27.9%. Take `Cc1cc(=O)oc2c(C)c(OCC(=O)N3CCN(Cc4ccc5c(c4)OCO5)CC3)ccc12`: the “activity change, negative = inhibition” value is -22.9%. As to `CCOC(=O)C1(c2ccccc2)CCN(CC(O)c2ccc(NC(C)=O)cc2)CC1` (stereo unspecified), the “activity change, negative = inhibition” value is -19.3%. As for `COc1ccc(CNCCc2ccc3c(c2)OCO3)c(OC)c1OC`, the Potency is 89.1 µM (active). In the case of `CCC1(C)CC(CCNCc2ccc(N(C)C)cc2)(c2ccc(F)cc2)CCO1` (stereo unspecified), the Potency is 44.7 µM (active). In the case of `CCN(CC)C(=O)c1ccc(NC(=O)c2cc(-n3cnnc3)ccc2Cl)cc1`, the “activity change, negative = inhibition” value is -15.3%.

As to `COC1=C[C@@H]2[C@@H]3Cc4ccc(OC)c(O)c4[C@]2(CCN3C)CC1=O`, the “activity change, negative = inhibition” value is -11.5%.

Turning to `COC1=CC=C2[C@H]3Cc4ccc(OC)c5c4[C@@]2(CCN3C)C1O5` (stereo partly specified), the “activity change, negative = inhibition” value is -11%. Regarding `Cc1nnc(NC(=O)c2cccn(Cc3cccc(F)c3)c2=O)s1`, the “activity change, negative = inhibition” value was -13.6%. As to `CC[N+](CC)(CC)CCCCCCCCCC[N+](CC)(CC)CC`, the “activity change, negative = inhibition” value was -8.14%. Turning to `CN(C)CC1Oc2ccccc2OC1(O)c1ccccc1` (stereo unspecified), the “activity change, negative = inhibition” value is 10%.

In the case of `O=C(C1CC(=O)N(C2CCCC2)C1)N1CCC2(CC1)OCCO2` (stereo unspecified), the “activity change, negative = inhibition” value is -3.52%. On the same count and under the same terms, the result for `Cc1ccc(Oc2cnn(-c3ccccc3)c(=O)c2Br)cc1` reads 45.4%.

Take `O=C1NC(=O)N(Cc2ccco2)C(=O)/C1=C\c1ccc(-c2ccc(F)cc2)o1`: the “activity change, negative = inhibition” value is -24.6%. `CCN(CC)CCOC(=O)c1cc2cc(COC)ccc2o1`: the Potency is 56.2 µM (active). As for `CC1CCCCN1Cc1cccnc1` (stereo unspecified), the Potency was 8.91 µM (active).
